Test results taken from PubChem BioAssay AID624330 (Southern Research Specialized Biocontainment Screening …, 2012).
In all, about 340,000 compounds went through this assay and about 2,100 (0.62%) were called active.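 How the source made its calls: active means first-screen hits whose inhibition reached a set limit at any dose in the follow-up dose series; inconclusive means inhibition above the set first-screen limit but never retested; inactive means the rest.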 Only a sample is shown. Entries with a potency or affinity are not part of this list.

The compounds below were run against Rac GTPase-activating protein 1 (Homo sapiens) (UniProt Q9H0H5) (assay: blockers of MgcRacGAP-driven Rac1 GTP hydrolysis – biochemical, ADP Hunter fluorescence, primary and confirmatory, confirmation (AID 624330;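 further: fluorescence reports GDP produced by GAP-driven GTP hydrolysis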)). Details: MgcRacGAP-stimulated Rac1 GTP hydrolysis, at 30 µM, stronger effect = higher value, GST-tagged Rac1 F28L mutant substrate.
Sequence of Rac GTPase-activating protein 1 (Homo sapiens) (Q9H0H5 whole entry, looked up): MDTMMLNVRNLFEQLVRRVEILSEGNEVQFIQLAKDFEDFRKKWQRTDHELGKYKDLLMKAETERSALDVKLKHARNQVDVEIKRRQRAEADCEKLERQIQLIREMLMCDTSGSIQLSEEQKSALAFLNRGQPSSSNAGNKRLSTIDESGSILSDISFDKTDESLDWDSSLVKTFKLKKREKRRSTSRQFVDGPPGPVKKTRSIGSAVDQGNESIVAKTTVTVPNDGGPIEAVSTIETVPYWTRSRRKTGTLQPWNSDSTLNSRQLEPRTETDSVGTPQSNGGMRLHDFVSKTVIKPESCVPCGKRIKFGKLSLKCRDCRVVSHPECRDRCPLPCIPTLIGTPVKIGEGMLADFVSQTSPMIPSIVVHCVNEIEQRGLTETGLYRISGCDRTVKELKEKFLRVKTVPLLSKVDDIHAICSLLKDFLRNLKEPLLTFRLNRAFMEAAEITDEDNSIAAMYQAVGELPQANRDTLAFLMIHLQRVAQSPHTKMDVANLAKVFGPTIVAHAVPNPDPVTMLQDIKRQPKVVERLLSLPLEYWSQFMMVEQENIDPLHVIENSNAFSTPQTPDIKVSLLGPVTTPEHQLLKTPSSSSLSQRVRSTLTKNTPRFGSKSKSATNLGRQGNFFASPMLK

inhibition, inactive:
CN(C)c1ccc(/C=N/NC(=O)c2ccc3c(c2)OCO3)cc1 16.6%
Cc1c(F)cccc1NS(=O)(=O)c1ccc2c(c1)n(C)c(=O)c(=O)n2C -0.09%
Cc1c(CN2CCC(C(=O)Nc3cccc(-c4cccc(Cl)c4)c3)CC2)cnn1C 11.7%
Cn1c(SCc2ccccc2)nc2c1c(=O)[nH]c(=O)n2C -7.97%
C#CCNC(=O)C1=C[C@@H](C(C)(C)C)C[C@@H](OCc2ccc(CO)cc2)O1 7.54%
COc1ccc(-c2cc(=O)c3c(O)cc(O)cc3o2)cc1 -5.2%
O=c1cc(-c2ccccc2)oc2cccc(O)c12 0.53%
O=c1cc(-c2ccc(O)cc2)oc2cc(O)cc(O)c12 14.4%
O=c1cc(-c2ccc(O)c(O)c2)oc2ccc3ccccc3c12 2.51%
COc1cccc(/C=C/C(=O)OCC(=O)Nc2nnc(-c3ccccc3)o2)c1 4.25%
Cc1c(NC(=O)c2ccc(S(=O)(=O)Nc3ccccc3F)cc2)c(=O)n(-c2ccccc2)n1C 4.66%
Cc1c(C=O)c2ccccc2n1CC(=O)N1CCc2ccccc2C1 10.2%
O=C(CC(c1ccccc1)c1ccccc1O)NCc1ccco1 (stereo not drawn) 15.2%
O=C1c2ccccc2OCOc2ccccc21 2.81%
O=S1c2ccccc2Oc2ccccc21 -3.3%
CCCCn1c(CN2C(=O)c3ccccc3C2=O)nc2ccccc2c1=O 4.82%
CCOC(=O)C1CCCN(S(=O)(=O)c2ccc3ccccc3c2)C1 (stereo not drawn) 3.67%
CCOc1ccc(NC(=O)C(C)NC(=O)c2ccccc2Cl)cc1S(=O)(=O)N1CCCC1 (stereo not drawn) -0.23%
COC(=O)c1c(NC(=O)CSc2nccn2C)sc(C)c1C -3.2%
COc1ccc(CCNC(=O)Cc2ccccc2)cc1OC 10%
Cc1ccc(Cl)cc1NC(=O)CNCC(c1ccccc1)N(C)C (stereo not drawn) 30.3%
COc1ccc(Cl)cc1NC(=O)CNCC(c1ccccc1)N(C)C (stereo not drawn) 21.9%
CCOC(=O)c1cc(NC(=O)CNCC(c2ccccc2)N(C)C)cc(C(=O)OCC)c1 (stereo not drawn) 16.1%
Cc1cc(NC(=O)CNCC(c2ccccc2)N(C)C)c([N+](=O)[O-])cc1C (stereo not drawn) 13.9%
COc1ccc(CCNC(=O)CSc2ccccc2)cc1OC -5.12%
COc1ccc(C)cc1S(=O)(=O)N(C)CC(=O)N1CCC(C(N)=O)CC1 -7.33%
O=C(CSCC(=O)OCn1nnc2ccccc2c1=O)Nc1ccc(Cl)cc1 7.19%
CCc1nc(N2CCC3(CC2)OCCO3)c2nnn(Cc3ccccc3)c2n1 0%
CCCn1c(=NC(=O)CCS(=O)(=O)c2ccccc2)sc2cc(S(N)(=O)=O)ccc21 -5.12%
CCC(=O)N1CCC(c2ccc(OC)cc2)=N1 1.71%
CCC(=O)Nc1nnc(S(=O)(=O)N(CC)c2cc(C)cc(C)c2)s1 3.75%
Cc1ccc2nc(-c3ccncc3)c(NC3CCCC3)n2c1 -17.4%
Cc1ccn2c(NC3CCCC3)c(-c3ccsc3)nc2c1 13.1%
O=C(Nc1ccc(Cl)cc1)C1CCN(C(=O)c2cccs2)CC1 6.08%
Cc1ccc2occ(C(c3nnnn3Cc3ccccc3)N3CCOCC3)c(=O)c2c1 (stereo not drawn) 7.16%
O=C(NN=Cc1ccc(O)cc1)C(=O)NN=Cc1ccc(O)cc1 28.3%
C=C1CC(C(=O)N/N=C/c2ccccc2)C1 11.8%
O=[N+]([O-])c1ccc(C=NNC(=S)NN=Cc2ccc([N+](=O)[O-])cc2)cc1 -0.77%
O=C(NN=Cc1ccc(F)cc1)C1CC1 6.86%
O=C(Nc1cccc(NC(=O)c2ccco2)c1)c1ccc2c(c1)OCCO2 2.32%
O=C(Nc1ccc(NC(=O)c2ccc3c(c2)OCCO3)cc1)c1ccccc1 1.42%
O=C(NC1CCCCCC1)c1ccc[nH]c1=S 5.17%
COc1ccc(NC(=O)CSc2nnc3ccc(-c4cccnc4)nn23)c(OC)c1 -2.52%
O=C1CS/C(=N/N=C/c2ccccc2)N1c1ccc(O)cc1 8.23%
COc1ccc(/C=N/N=C2\SCC(=O)N2c2c(C)n(C)n(-c3ccccc3)c2=O)cc1OC 5.82%
COc1ccc(/C=N\N=C2/SC(CC(=O)O)C(=O)N2c2ccc(O)cc2)cc1 (stereo not drawn) 3.73%
COc1ccc(/C=N\N=C2/SC(CC(=O)O)C(=O)N2c2ccc(O)cc2)cc1OC (stereo not drawn) 2.46%
O=C(NCCC1=CCCCC1)C(=O)c1c[nH]c2ccccc12 1.95%
Cc1ccc(S(=O)(=O)[N-]c2nc3ccccc3nc2-[n+]2cc(C)cc(C)c2)cc1 9.42%
COc1ccccc1Oc1nnnn1-c1ccc(C(N)=O)cc1 2.99%
CCn1cc(/C=C(\NC(=O)c2ccccc2F)C(=O)N2CCN(C)CC2)c2ccccc21 19%
C[C@@H]1CN(S(=O)C(C)(C)C)[C@@H](CCO)/C1=C\CCO (stereo partly drawn) 8.46%
Cc1cc(NC(=O)c2ccccc2)no1 5.35%
Cc1ccc2c(Cl)c(C(=O)Nc3cc(C)on3)sc2c1 4.78%
Cc1ccc(S(=O)(=O)c2c(COC(=O)c3ccccc3Cl)c(-c3ccccc3)nn2C)cc1 4.7%
Cc1nc2ccc(NC(=O)CCS(=O)(=O)c3ccc(Cl)cc3)cc2s1 -5.04%
CC(C)CC1NC(=O)N(CC(=O)Nc2ccc3c(c2)CCC3)C1=O (stereo not drawn) 9.25%
O=C(NCCS(=O)(=O)c1ccc(Cl)cc1)c1ccc(F)cc1 2.29%
Cc1c(C(=O)Nc2ccc(S(=O)(=O)Nc3ncccn3)cc2)oc2ccc(F)cc12 -2.01%
O=C(O)C1CCN(Cc2cccnc2)CC1 2.37%
O=S1(=O)CCN(Cc2cccnc2)CC1 0.02%
CC1CCCCN1Cc1ccc(N(C)C)cc1 (stereo not drawn) 9.51%
CC1CCCCN1Cc1ccc(N)cc1 (stereo not drawn) 5.78%
